Compound activity deposited in PubChem by National Center for Advancing Translational Sciences (NCATS).
hNpr1 antagonist = blocks ANP-stimulated signaling of human Npr1 receptor; HEK293 hNpr1 GloSensor cGMP, ANP-stimulated luminescence; P16066; hit rate 1.6% among 76,000; Potency, µM (top dose mostly 46.3 µM), for the others: top-dose activity change, negative = inhibition, most hits filed as inhibitors; AID 1347048; calls by dose curve; note: nearly all actives have a fitted effect of over 60% in size
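Compound pre-incubated 30 min at room temperature on GloSensor-loaded HEK293 cells stably carrying hNpr1 and the pGS-40F cGMP biosensor. Stimulation uses hNppA at 0.1 nM final; luminescence is taken at baseline and 20 min post-agonist.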
NIH3T3 tox = NIH 3T3 cell cytotoxicity. NIH 3T3 viability, CellTiter-Glo ATP luminescence, 48-72 h. Potency, µM (doses to about 96.7 µM), for inactives: at the top dose activity change, negative = cytotoxicity, most hits filed as inhibitors. hit rate 4.3% among 94,000. AID 1345082; note: nearly all actives have a fitted effect of over 55% in size
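Mouse fibroblast NIH 3T3 cells, 400 per well, received compound via pintool and were incubated for 48 or 72 hr prior to CellTiter-Glo ATP luminescence measurement.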
HEK293 tox = kills HEK 293 cells; HEK 293 viability, ATP luminescence (CellTiter-Glo), 48-72 h; hit rate 6.6% among 94,000; Potency, µM (doses to about 115 µM), for the others: top-dose activity change, negative = cytotoxicity, most hits filed as inhibitors; note: nearly all actives have a fitted effect of over 60% in size
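HEK 293 cells seeded at 250 cells/well were exposed to compound for 48 or 72 hr at 37 degree Celsius. Viability taken as ATP content by CellTiter-Glo luminescence.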
FLuc inh = inhibitors of firefly (Photinus pyralis) luciferase; P08659; purified P. pyralis luciferase, luminescence, biochemical; Potency, µM (top dose mostly 115 µM), most hits filed as inhibitors; hit rate 2.5% among 76,000; AID 1347043; note: nearly all actives have a fitted effect of over 65% in size
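Purified P. pyralis luciferase (10nM final) in 50mM Tris acetate pH 7.5, 10mM Mg acetate, 0.01% Tween-20, 0.05% BSA with 10uM D-luciferin and 10uM ATP. Compounds titrated qHTS. Luminescence imaged on CCD.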
Active calls of the source: *; i = inactive; ? = inconclusive; . = no result shown; ! = not active in a repeat; [ ] = dose if it differs, or a comment. A selection: hits, their analogues and other compounds. The true share with any hit is near 11%. Unless noted, calls come from the whole dose curve; as a rule, active = well fitted curve in the direction sought with a large enough effect; inconclusive = small, poorly fitted or top-dose-only effect, or another doubt; inactive = no such curve, though single readings can be large; an effect the other way counts as inactive or inconclusive. % is set by controls: 0 for no effect and ±100 for the full control effect; potency is the fitted concentration of half-maximal effect.

SMILES	hNpr1 antagonist	NIH3T3 tox	HEK293 tox	FLuc inh
O=C(NCCC1CCCCC1)C1CCCN(Cc2cccc(-c3ccsc3)c2)C1 (configuration not stated)	.	?	44.7µM*	.
Cc1ccccc1N(C)C1CN(Cc2ccc(F)cc2)C1	.	-22.7%[138 µM]	?	.
O=C(C1CCN(S(=O)(=O)N2CCOCC2)CC1)N1CCC(CCOc2ccc(F)cc2)C1 (configuration not stated)	.	?	44.7µM*	.
CC(C)(C)C(=O)N1CCCC(C(=O)N2CCC(c3nc4ccncc4[nH]3)CC2)C1 (configuration not stated)	.	-5.6%	0.4%	.
CC[C@H]1CN(S(=O)(=O)c2c(C)noc2C)CC[C@H]1CC(=O)NCc1cccc2ccccc12	-19.3%	?	22.4µM*	i
O=C(O)CCCC(=O)N1Cc2ccccc2CC2(CCCN(Cc3ccncc3)C2)C1 (configuration not stated)	.	-15.6%	2.5%	.
Cc1nc(C2CC(O)C2)cc(N2CCN(c3cnn(C)c(=O)c3)CC2)n1 (configuration not stated)	1.7%	-0.8%	i	i
Cc1nc(-c2ccccc2)n(Cc2cc(F)cc(F)c2)c(=O)c1CCO	-1.7%	?	?	i
O=C(c1ccccc1C(F)(F)F)N1CCc2c(nc3cc[nH]n3c2=O)C1	-2.4%	i	6.8%	i
Cn1nccc1C(=O)N1CC(COc2ccccc2)C2(C1)CN(c1ccccc1)C2 (configuration not stated)	-2.7%[70.6 µM]	?	?	i
COc1ccc(-c2cc(C[C@H]3CNCC[C@H]3CC(=O)N3CCN(c4ccccc4)CC3)no2)cc1	-0.5%	25.1µM*	39.8µM*	i
O=C(CCc1ccccc1)N1C[C@@H](CO)[C@@H]2Oc3ccc(Cl)cc3[C@@H]21	.	?	79.4µM*	.
CCOC(=O)c1oc2ccc(S(=O)(=O)NCC3Cn4cccc4C(=O)N3C)cc2c1C (configuration not stated)	?	-25.5%	39.8µM*	i
CC(=O)c1ccc(NC(=O)Cn2c(N3CCc4ccccc4C3)nc(C)cc2=O)cc1	-26.9%	28.2µM*	35.5µM*	i
CCOC(=O)N1CCC(Oc2cnc3c(ccn3-c3cncnc3)c2)CC1	-8.2%[70.6 µM]	10µM*	-23.1%[172 µM]	i
OCC1CCN(c2ccc(-c3nc(CCCc4ccccc4)no3)cn2)CC1	12.6µM*	?	?	?
Cc1cccc(N2CCN(C(=O)CCc3ccnc(N4CCCC4)c3)CC2)c1	-14.6%	-22.3%	?	i
CN(C)C[C@H]1O[C@H](Cc2cc(-c3ccc(F)cc3)on2)CC[C@@H]1O	-18.3%[70.6 µM]	-30.0%[138 µM]	-29.2%[172 µM]	i
CCOC(=O)C1(Cc2ccccc2C)CCCN(C(=O)c2csc(C)n2)C1 (configuration not stated)	-2.4%	-0.3%	-16.6%	39.8µM*
CCOc1ccc2c(n1)CCN(C(=O)NCC(C)C)C2	5.9%	-19.8%	-17.0%	?
COc1ccc(NC(=O)c2cnc3c(c2)N(C(=O)Cc2cccc(C(F)(F)F)c2)CCC3)cc1OC	0.1%	?	?	i
O=C(NC1CCCN(c2cc(-c3ccccc3)[nH]n2)C1)c1ccc(Br)cc1 (configuration not stated)	-5.1%	31.6µM*	22.4µM*	i
Fc1ccc(-c2noc([C@@H]3Cc4nc[nH]c4CN3Cc3cc4ccccc4o3)n2)cc1Cl	-26.9%	?	?	?
O=C1Cc2c(-c3ccc(N4CCOCC4)cc3)n[nH]c2CN1CCc1ccncc1	-10.0%[70.6 µM]	79.4µM*	-18.0%[172 µM]	?
O=C([C@H]1CCCN1C(=O)c1ccccc1F)N1CCC(N2CCOC2=O)CC1	.	3.4%	i	.
c1ccc(C2CCN(c3ccc4nnc(-c5ccccn5)n4n3)CC2)cc1	-4.5%[70.6 µM]	31.6µM*	63.1µM*	i
CCCCNC(=O)c1cccc2c1CCN2S(=O)(=O)c1ccc(C)cc1	?	?	17.8µM*	i
Cn1cnc(C(=O)N2CCC(Cc3ccc(C(=O)N4CCOCC4)cc3)CC2)c1	2.9%	-15.4%	2.8%	i
CC(C)Cc1cnc(-c2ccccc2)[nH]1	.	?	100µM*	.
